Bioassay records as filed in PubChem.
NALP1 yeast inh: inhibitors of NALP1 inflammasome in yeast; AID 2071; S. cerevisiae NALP1/ASC/caspase-1 growth, X-gal OD620, 72 h; inhibition, % at 10 µM; 280,000 tested, 0.61% active; in the data active = inhibition mostly above about 24%, no sharp cut-off; inactive = mostly below about 32%
PfHsp90 yeast 2: reduces growth (ATP signal) of yeast expressing P. falciparum Hsp90. S. cerevisiae expressing PfHsp90, BacTiter-Glo ATP, 48 h; yeast lacking PDR1 and PDR3 efflux regulators. inhibition, % at 9.4 µM. 310,000 tested, 0.32% active. AID 504621;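 active = every replicate shows inhibition above about 80%, whatever the replicate mean, limit read from the data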
TIM10 inh: growth inhibitors of TIM10 yeast strain; inhibition, % at 10 µM; 330,000 tested, 1.4% active; AID 463195; S. cerevisiae TIM10 strain growth, BacTiter-Glo luminescence, 24 h;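 active = inhibition of 40% or more at the single tested concentration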;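 note: wild-type TIM10 isogenic control strain grown at permissive 25 °C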
tim23-1 inh: growth inhibitors of tim23-1 mutant yeast. S. cerevisiae tim23-1 growth, BacTiter-Glo luminescence, 24 h. inhibition, % at 20 µM. 330,000 tested, 1.3% active. AID 463212;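 active = growth inhibition of the mutant yeast at or above 50%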;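 note: temperature-sensitive mutant grown at 25 °C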
tim10-1 inh: inhibits growth of tim10-1 mutant yeast. S. cerevisiae tim10-1 ts strain growth, BacTiter-Glo, 24 h. 330,000 tested, 2.2% active. AID 463190. inhibition, % at 20 µM;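 active = inhibition of at least 40%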;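 note: mutant grown at 25 °C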
SKKanGAS inh: SKKanGAS growth inhibition. S. pyogenes SKKanGAS, kanamycin growth, BacTiter-Glo, 6 h. inhibition, % at 7.5 µM. 300,000 tested, 1.3% active;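 active = mean replicate score, as percent of positive control median, at least 50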;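 note: strain carries kanamycin resistance gene driven by streptokinase promoter and grows in 40 µg/ml kanamycin; loss of luminescence reflects streptokinase promoter inhibition or plain growth inhibition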
Numbers stand for hits; n = inactive; x = no result given. A selection: hits, their analogues and other compounds. The true share with any hit is near 4.8%.

SMILES	NALP1 yeast inh	PfHsp90 yeast 2	TIM10 inh	tim23-1 inh	tim10-1 inh	SKKanGAS inh
Cc1ccc(C)c(OCC(=O)O/N=C(\N)c2cccc([N+](=O)[O-])c2)c1	x	n	n	n	n	n
COc1ccc(-n2nc(C(=O)c3cccs3)cc(-c3nc4ccccc4[nH]3)c2=N)cc1	n	x	n	n	n	58
Cc1ccc(C2(C(F)(F)F)N=C3Sc4cc(C)ccc4N3C(=O)N2)cc1 (stereo not drawn)	36	x	n	n	n	n
Cc1ccccc1-c1nc(CN2CCN(C(=O)c3ccco3)CC2)c(C)o1	n	n	n	n	n	n
COc1cc(C=Nc2cccc(C)c2)c(O)c([N+](=O)[O-])c1	49	n	n	n	n	n
COc1ccc(N2CCN(C(=O)c3sc4nc(-c5ccc(F)cc5)cn4c3C)CC2)cc1	x	n	n	n	n	n
CC1=N/C(=C\c2ccc3c(c2)OCO3)C(=O)N1c1ccc(C(=O)O)cc1	n	n	n	n	n	n
Cc1ccc(Nc2c(F)c(F)c(F)c(F)c2C(=O)O)cc1	n	n	n	n	n	n
O=C(CNc1ccc2ccccc2c1)N/N=C/c1ccncc1	n	n	n	n	n	n
O=C(CCNC(=O)c1ccco1)NCCc1ccc(Cl)cc1	38	n	n	n	n	n
CC(C)NCCCCOc1ccc(Br)cc1Cl	28	n	n	n	n	n
Nc1ccc(/C=C/C(=O)c2ccco2)cc1	n	n	n	n	n	n
O=C(c1ccc(F)cc1)N1CCN(c2ccc(N3CCOCC3)nn2)CC1	x	n	n	n	n	n
COc1ccc(-c2nc(CN3CCCC(C(=O)NC4CCCC4)C3)c(C)o2)cc1 (stereo not drawn)	44	n	n	n	n	n
Cc1ccccc1N1C(=O)CC(N(O)c2ccccc2)C1=O (stereo not drawn)	n	n	n	n	n	n
CC(C)C(=O)NC(c1ccco1)c1ccc2cccnc2c1O (stereo not drawn)	n	n	n	n	n	87
C[C@H]1c2cccc(O)c2C(O)=C2C(=O)[C@]3(O)C(O)=C(C(N)=O)C(=O)[C@@H](N(C)C)C3[C@@H](O)C21 (stereo partly drawn)	x	n	n	n	n	105
COc1cc(NC(=O)c2cccc(C)c2)c(OC)cc1NC(=O)CN1CCCCC1	n	n	n	n	n	n
C/C(=N\NC(=O)CSc1nc(C)[nH]c1[N+](=O)[O-])c1ccc(F)cc1	n	n	n	n	n	56
O=[N+]([O-])c1cc(Cl)cc(/C=N/NC(=S)Nc2ccc(S(=O)(=O)N3CCOCC3)cc2)c1O	n	n	n	n	n	94
O=C(COc1ccc(F)cc1)Nc1ccccc1N1CCOCC1	x	n	n	n	n	n
CCc1ccc(C(=O)NCc2cccs2)s1	n	n	n	n	n	n
COCc1n[nH]c(=S)n1-c1ccccc1	n	n	n	n	n	n
COc1cccc(-c2nnc(NC(=O)c3ccc4ncsc4c3)o2)c1	n	n	n	n	n	69
O=C(O)CCCN1C(=O)/C(=C\C(Cl)=C\c2ccccc2)SC1=S	n	n	x	x	x	65
SMILES	NALP1 yeast inh	PfHsp90 yeast 2	TIM10 inh	tim23-1 inh	tim10-1 inh	SKKanGAS inh
CN(Cc1cccnc1)Cc1cn(C)nc1-c1ccc(Oc2ccccc2)cc1	n	x	n	n	n	n
CCN(CC)CCn1c(=N)n(CC(=O)c2ccc(C)cc2)c2ccccc21	n	n	n	n	n	n
COc1cccc(NC=C2C(=O)OC(C)(C)OC2=O)c1	n	n	n	n	n	n
O=C(NNC(=S)NC(=O)c1cccnc1)c1ccc(Cl)cc1	n	n	n	n	n	51.9
CC1CCN(C2=C(NS(=O)(=O)c3ccc(Br)cc3)C(=O)c3ccccc3C2=O)CC1	n	n	n	n	n	n
CCC/C(O)=C1\C(=O)CCCC1=NCCc1c(C)[nH]c2ccc(OC)cc12	19	x	n	n	n	n
O=S1(=O)CCC(NS(=O)(=O)/C=C/c2ccccc2)C1 (stereo not drawn)	n	n	n	n	n	n
CCCCCOc1ccc(C2C(C(=O)c3ccc(C)o3)=C(O)C(=O)N2c2cc(C)on2)cc1 (stereo not drawn)	n	n	n	n	n	81
CCCCNC(=S)NNc1c(Cl)cc(Cl)cc1Cl	n	x	n	n	n	n
c1cn2c(NC3CCCCC3)c(-c3ccc(SC4CCCCC4)cc3)nc2cn1	x	n	n	n	n	89
COC(=O)c1c(C)nc2ccccc2c1C(=O)O	n	n	n	n	n	n
